Assay results: PubChem BioAssay AID1159580 (chemical genetic matrix, 2015)
The campaign covered roughly 5,500 compounds. About 2,000 (36%) were called active. Another 18% or so got no clear call; they are omitted. Rule as the data show it: active = normalized growth mostly below about 0.91 (no sharp cut-off); inconclusive = no clear call, values can overlap the other calls; inactive = mostly above about 0.92. The list shows a part of the results.

Assay: chemical genetic growth profiling, strain panel (AID 1159580);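 also: tested at 20 µM; growth read once vehicle control cultures reached saturation at 30 °C; 1 = growth at the plate median or of vehicle wells; lower values mean less growth of the strain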
Conditions: S. cerevisiae deletion strains, growth OD

Measured: normalized growth

CCCCCCCCCCCCCC(=O)O[C@@H]1[C@@H](C)[C@@]2(O)[C@@H](C=C(CO)C[C@@]3(O)C(=O)C(C)=C[C@@H]23)C2C(C)(C)[C@@]21OC(C)=O (some centres undefined)
inactive: locus YAL040C, strain CLN3, active compounds read low 0.977 | locus YCL061C, strain MRC1 (second series), active compounds read low 0.992 | locus YDR150W, strain NUM1, active compounds read low 0.999 | locus YDR363W, strain ESC2, active compounds read low 0.999 | locus YER002W, strain NOP16, active compounds read low 0.985 | locus YGR078C, strain PAC10, active compounds read low 0.972 | locus YNL128W, strain TEP1, active compounds read low 1.01 | locus YNL175C, strain NOP13, active compounds read low 1.01 | locus YNL197C, strain WHI3, active compounds read low 1.02 | locus YNL224C, strain SQS1, active compounds read low 1.01 | locus YNL322C, strain KRE1, active compounds read low 1 | locus YOR083W, strain WHI5 (second series), active compounds read low 1.01 | locus YPL055C, strain LGE1, active compounds read low 1.06 | locus YPL241C, strain CIN2, active compounds read low 0.997
